Most compounds without a hit are left out; they make up all but 6% or so of the library.
D1 PAM: human D1 dopamine receptor positive modulation. P21728. HEK293 TREx D1 cells, calcium flux, dopamine EC20 potentiation. potentiation, % at 10 µM. actives 0.036% (n = 360,000). AID 504651; in the data active means potentiation above about 30%
D1 antagonist: human D1 dopamine receptor antagonism; P21728; actives 3.2% (n = 360,000); activity change, negative = inhibition, % at 10 µM; HEK293 TREx D1 cells, calcium flux, dopamine EC80; hits give low values; in the data active means activity change below about -30%
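Compound effects on dopamine-evoked calcium signalling were measured in tetracycline-induced HEK293 Trex D1 cells. Dopamine at EC80 followed a 180 s compound pre-read, and fluorescence was tracked kinetically for 180 s more.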
D3 ag: agonists of human D3 dopamine receptor. D3R DiscoveRx beta-arrestin cells, luminescence, 90 min. AID 652048. actives 0.58% (n = 410,000). P35462. max activation, %; in the data active means max activation above about 30%
Target sequence (P35462 whole entry, looked up): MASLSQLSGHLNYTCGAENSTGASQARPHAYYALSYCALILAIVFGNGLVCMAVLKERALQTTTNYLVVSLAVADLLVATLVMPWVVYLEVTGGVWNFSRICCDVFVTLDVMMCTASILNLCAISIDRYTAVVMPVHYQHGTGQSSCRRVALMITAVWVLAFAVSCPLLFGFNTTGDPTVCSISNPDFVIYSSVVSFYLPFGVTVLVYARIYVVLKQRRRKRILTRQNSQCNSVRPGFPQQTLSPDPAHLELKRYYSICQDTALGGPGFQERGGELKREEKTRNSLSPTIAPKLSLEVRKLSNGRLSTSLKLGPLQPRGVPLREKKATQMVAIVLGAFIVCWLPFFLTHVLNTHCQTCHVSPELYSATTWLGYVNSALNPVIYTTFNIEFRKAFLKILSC
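Agonist-mode cell screen: cells plated at 1500/well and incubated overnight at 37 °C, then exposed to library compounds for 90 min at 37 °C. Detection reagent was added for 30–60 min at room temperature, and luminescence was read.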
D3 antag: D3 dopamine receptor (human) antagonism; D3R cells, DiscoveRx beta-arrestin luminescence, antagonist mode; hits give low values; AID 652054; actives 2.5% (n = 360,000); P35462; max response, negative = inhibition, %; in the data active means max response below about -50%; inconclusive means no clear call, values can overlap the other calls
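Cells plated overnight at 1500 cells/well, then exposed to library compounds with dopamine controls for 90 minutes at 37 degrees C. DiscoveRx reagent added for 30–60 minutes at room temperature; luminescence read, quantitative HTS format.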
D1 ag: human D1 receptor agonism; P21728; HEK293 T-REx D1 cells, calcium flux, agonist mode; activation, % at 2 µM; actives 1% (n = 360,000); AID 504660; in the data active means activation above about 30%
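Agonism was scored from calcium flux recorded over 180 s (1 read/s) after pintool compound addition, following a 10-cycle baseline. Cells were inducible force-coupled HEK293 TREx D1, plated overnight at 30 C and loaded with no-wash calcium dye.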
Each line names hits and unclear results; the compound was inactive in the other large screens.

O=C(c1cccc(N2CCCC2=O)c1)N1CCN(c2ccccc2)CC1	D1 antagonist -31
COc1ccc2nc(SCC(=O)N3CCN(c4ccc(F)cc4)CC3)c(C#N)cc2c1	D3 antag -57.7
COc1ccc(Nc2nc3ccccc3c3nnc(C)n23)cc1Cl	none (no result: D3 antag)
CNC(=S)N1CCN(c2ccccc2OC)CC1	D1 antagonist -46, D3 antag inconclusive
Cc1ccc(Nc2nc(N)c([N+](=O)[O-])c(N3CCOCC3)n2)cc1	none
NC(=O)N/N=C/c1ccccc1OC(=O)c1cc2ccccc2oc1=O	D3 antag -57
Cc1ccc(OCc2nnc(SCC(=O)N3c4ccccc4Sc4ccc(Cl)cc43)o2)cc1	D1 antagonist -32
Cc1cccc(-c2nc(SCC(=O)N3CCc4ccccc43)c3c(=O)n(C)c(=O)n(C)c3n2)c1	none (no result: D3 antag)
COc1ccc(-c2noc(-c3ccc(NC4CCCCC4)c([N+](=O)[O-])c3)n2)cc1	none (no result: D3 antag)
Cc1cc(/C=C2\SC(=O)NC2=O)c(C)n1-c1ccc(N(C)C)cc1	D1 antagonist -52
COc1ccccc1/C=C/c1nc(C#N)c(N2CCN(C)CC2)o1	none (no result: D3 antag)
O=C(c1n[nH]c(=O)c2ccccc12)N1CCOCC1	D3 antag -59
O=S(=O)(NCCC1=CCCCC1)c1ccc(Br)cc1	D1 antagonist -30.1
CC1CCC(Nc2nc3c(-c4cccc(C(F)(F)F)c4)nnn3c3ccccc23)CC1 (centres undefined)	none (no result: D3 antag)
C=CCN1C(=Nc2cccnc2)SCC1(O)c1ccc(C)cc1 (centres undefined)	D1 antagonist -56 (no result: D3 ag, D3 antag)
OCCN1CCN(c2nc(-c3ccccc3)c3cc(Br)ccc3n2)CC1	D1 PAM 44, D1 ag 45
Cc1cccc(CN2CCN(c3ccccn3)CC2)c1	D3 antag inconclusive (no result: D1 PAM, D1 antagonist, D1 ag)
COc1ccc2oc(=O)c(-c3csc(/C(C#N)=C/c4ccc(F)cc4)n3)cc2c1	D1 antagonist -30.8 (no result: D3 antag)
CCCS(=O)(=O)N1CCCC(C(=O)c2cccc(Cl)c2)C1 (centres undefined)	D3 antag -68
CC(=O)Nc1ccc(NC(=O)c2ccc(C3SCC(=O)N3CCc3ccccc3)cc2)cc1 (centres undefined)	D1 antagonist -52
CCc1ccc(CNC(=O)c2ccc3nc(SCc4ccc(F)cc4)n(C)c3c2)cc1	D1 ag 40 (no result: D3 antag)
O=C(c1ccco1)N1CCC(c2nc3c(nnn3Cc3c(Cl)cccc3Cl)c(=O)[nH]2)CC1	none
CCOC(=O)N1CCN(C(=O)COc2ccc3c(c2)C(=O)CC2(CCN(C(C)=O)CC2)O3)CC1	none
Cc1ccc2cc3cc(C(=O)N(C)c4ccccc4C)oc3nc2c1	none (no result: D3 antag)
CC1CCN(C(=O)CSc2nc(-c3ccc(F)cc3)cc(C(F)(F)F)n2)CC1	none (no result: D3 antag)
CCOc1ccc(C(CC(=O)Nc2cc(C)c(Cl)cc2OC)N2Cc3ccccc3C2=O)cc1OC (centres undefined)	none (no result: D3 antag)
CCCCc1nn2c(=O)cc(COC(=O)c3ccccc3NC(=O)c3ccccc3OC)nc2s1	none (no result: D3 antag)
CC1CCN(CCCCOc2ccccc2F)CC1	D3 antag -82
COc1cc(Br)c(C2CC(=O)Nc3cc(OC)c(OC)c(OC)c32)cc1OC (centres undefined)	none (no result: D3 antag)
CCCCc1nn2c(=O)cc(COC(=O)c3ccccc3NC(=O)c3cccc(C)c3)nc2s1	none (no result: D3 antag)
Cc1cc(C(=O)Nc2c(C)nc3ccccn3c2=O)ccc1[N+](=O)[O-]	none (no result: D3 antag)
CC(C)CNC(=O)C1(C)CCCN1C(=O)C(C)(C)Oc1ccc(Cl)cc1 (centres undefined)	D3 antag -100 (no result: D1 PAM, D1 antagonist, D1 ag)
COCCn1c(C)cc(C(=O)COC(=O)c2ccc3ncsc3c2)c1C	D3 antag -55
Cc1c(C)n(Cc2ccc(F)cc2)c2ccc(C(=O)NCCN3CCOCC3)cc12	D1 antagonist -30
Cc1cccc(Cn2c(COc3ccc(Cl)cc3)nc3ccccc32)c1	D1 ag 32 (no result: D3 antag)
Cc1c(N=C2C=CC(=O)c3ccccc32)c(=O)n(-c2ccccc2)n1C	D3 antag -55.1
CC1CN(S(=O)(=O)c2ccccc2)CC(C)O1 (centres undefined)	D1 antagonist -35
O=C(Nc1cccc(N2C(=O)C=CC2=O)c1)c1cccs1	none (no result: D3 ag, D3 antag)
O=C(Nc1cccc(F)c1)NC1CC2CCCC(C1)N2C1CC1 (centres undefined)	D1 antagonist -34
COc1cccc(C(C#N)N2CCCCC2)c1O (centres undefined)	D3 antag -74
CCn1c(-c2ccc(C(C)(C)C)cc2)n[nH]c1=S	none
CCOc1ccc(-n2nc3c(=O)[nH]nc(C)c3c2C)cc1	D1 antagonist -60
COc1cc(NC(=O)Cc2ccccc2)cc(OC)c1	none
O=C(Nc1ccc(Cl)cn1)c1ccc2nccnc2c1	none
Cc1ccccc1Cn1c2ccccc2c2cnn(CC(=O)NCCc3ccccc3)c(=O)c21	none (no result: D3 antag)
O=C(NCCc1ccc(Cl)cc1)C(=O)NCC(c1ccco1)S(=O)(=O)c1ccc(Cl)cc1 (centres undefined)	none (no result: D1 antagonist, D3 antag)
CC(=O)N1CCCc2cc(S(=O)(=O)N(C)CC(=O)Nc3ccc(Cl)cc3C)ccc21	none (no result: D3 antag)
O/N=C(/CCc1ccccc1)c1ccc2c(c1)OCCO2	D1 antagonist -41
CCOC(=O)C1CCN(S(=O)(=O)c2cc(-c3onc(C)c3C)ccc2C)CC1	D1 antagonist -36 (no result: D3 antag)
CC(C)CC(=O)Nc1ccc(S(=O)(=O)Nc2cc3c(cc2N2CCOCC2)n(C)c(=O)c(=O)n3C)cc1	none (no result: D3 antag)
COc1ccc(C(=O)NCCN2CCC(n3c(=O)[nH]c4ccccc43)CC2)cc1F	D3 antag -91 (no result: D1 PAM, D1 antagonist, D1 ag)
O=C(N/N=C\c1cc2c(cc1Cl)OCO2)c1cccnc1	none
COC(=O)Cc1ccc(N(Cc2ccccc2F)S(=O)(=O)c2ccc(Cl)cc2)cc1	D3 antag -56
CCOC(=O)c1[nH]c(C)c(CCC(=O)Nc2cc(Cl)ccc2C)c1C	none (no result: D3 antag)
CCCNC(=O)CCC(NS(=O)(=O)c1ccc(C)cc1)C(=O)NCCC (centres undefined)	D3 antag -56.2
C#CCOCCOCCOCCNc1nc(N2CCN(C(=O)CCCCCCCCCCNC(=O)Cn3cc(CCCCCN)nn3)CC2)nc(N2CCN(C(=O)CCCCCCCCCCNC(=O)[C@@H](CCSC)n3cc(CCO)nn3)CC2)n1	none
